A selection: hits, their analogues and other compounds. The true share with any hit is near 3.4%.
MITF inh: blocks human microphthalmia-associated transcription factor; inhibition, % at 2.6 µM; AlphaScreen MITF homodimerization, bead proximity signal; O75030; AID 1259374; hit rate 0.91% among 650,000; in the data active means inhibition above about 50%
Target sequence (O75030 whole entry, looked up): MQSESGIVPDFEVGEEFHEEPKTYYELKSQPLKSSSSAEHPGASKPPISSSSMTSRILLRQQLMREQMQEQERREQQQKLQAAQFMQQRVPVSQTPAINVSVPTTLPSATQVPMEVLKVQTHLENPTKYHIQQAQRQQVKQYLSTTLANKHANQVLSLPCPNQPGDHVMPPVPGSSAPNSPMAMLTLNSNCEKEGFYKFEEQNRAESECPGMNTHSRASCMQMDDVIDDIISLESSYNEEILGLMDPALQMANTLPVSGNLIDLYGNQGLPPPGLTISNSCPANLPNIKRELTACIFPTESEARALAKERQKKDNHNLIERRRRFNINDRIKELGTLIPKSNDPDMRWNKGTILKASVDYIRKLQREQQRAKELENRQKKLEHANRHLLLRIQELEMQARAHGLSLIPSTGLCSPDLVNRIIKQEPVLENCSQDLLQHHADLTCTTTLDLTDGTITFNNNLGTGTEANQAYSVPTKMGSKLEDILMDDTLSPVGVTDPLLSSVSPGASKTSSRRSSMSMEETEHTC
TEAD-YAP inh: TEAD-YAP interaction inhibition; HEK-TIYL cells, TEAD-Gal4/YAP UAS-luciferase luminescence; inhibition, % at 9.12 µM; hit rate 1.4% among 640,000; AID 1259422; in the data active means inhibition above about 32%
GPR151 activ: activates the human receptor GPR151; Q8TDV0; activation, % at 11.2 µM; hit rate 1% among 650,000; PathHunter beta-arrestin GPR151 cells, luminescence; in the data active means activation above about 4.9%
FBW7 activator: human FBW7 E3 ligase activation, primary screen; AlphaScreen FBW7–phospho-cyclin E peptide binding, activator screen; normalized activity (activation), % at 26.1 µM; hit rate 0.13% among 650,000; AID 1259310; in the data active means normalized activity above about 1.9%;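 further: purified mutant Fbw7 with reduced substrate affinity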
MITF confirm: confirmation of human MITF inhibitors | hit rate 16% among 4,700 | inhibition, % at 2.6 µM | shares compounds with MITF inh | AlphaScreen MITF homodimerization, biotin/His-MITF beads | AID 1259372;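 active means inhibition above a cutoff derived from the DMSO control wells, cut at about 28% in these data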;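 further: inhibitors lower the bead chemiluminescence by keeping MITF from dimerizing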
AlphaScreen intf2: optically interferes with AlphaScreen signal; shares compounds with MITF inh; LysRS AlphaScreen counterscreen, signal interference, triplicate; inhibition, % at 2.6 µM; hit rate 7.6% among 4,700; AID 1259376;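 active means inhibition above a cutoff derived from the DMSO control wells, cut at about 30% in these data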
A number is an active result.

What do the screens show for `CCOC(=O)CC(=O)CSc1nc2c(cc1C#N)CN(C)CC2`?
MITF inh: 52.7; TEAD-YAP inh: inactive; GPR151 activ: inactive; FBW7 activator: inactive; MITF confirm: inactive; AlphaScreen intf2: inactive

Results for Nc1cc(N)cc(C(=O)Nc2nc3ccc(N)cc3s2)c1 ?
MITF inh: inactive; TEAD-YAP inh: inactive; GPR151 activ: inactive; FBW7 activator: inactive

How did COc1ccc(-c2cc3ccccc3n2CC(O)CNCc2ccco2)cc1 (centres undefined) do in these assays?
MITF inh: 71; TEAD-YAP inh: inactive; GPR151 activ: inactive; FBW7 activator: inactive; MITF confirm: inactive; AlphaScreen intf2: inactive

Results for COc1cc(NS(=O)(=O)c2ccc3c(c2)CC(=O)N3)cc(OC)c1 ?
MITF inh: inactive; TEAD-YAP inh: inactive; GPR151 activ: inactive; FBW7 activator: inactive

What do the screens show for `CC(=O)NNC(=O)CSc1nnnn1C1CCCCC1`?
MITF inh: 76; TEAD-YAP inh: inactive; GPR151 activ: inactive; FBW7 activator: inactive; MITF confirm: inactive; AlphaScreen intf2: inactive

Results for CC(C)OC1(C(F)(F)F)NC(=O)N(c2cccc(C(F)(F)F)c2)C1=O (centres undefined) ?
MITF inh: inactive; TEAD-YAP inh: inactive; GPR151 activ: inactive; FBW7 activator: inactive

What do the screens show for `O=C(Nc1ccc(F)cc1)c1ccc2ccccc2c1`?
MITF inh: inactive; TEAD-YAP inh: inactive; GPR151 activ: inactive; FBW7 activator: inactive

What do the screens show for `COc1cc(CNC2CCCCC2)cc(OC)c1`?
MITF inh: 52; TEAD-YAP inh: inactive; GPR151 activ: inactive; FBW7 activator: inactive; MITF confirm: inactive; AlphaScreen intf2: inactive

How did COc1ccc(-c2nnc(SCc3csc(N)n3)o2)cc1 do in these assays?
MITF inh: inactive; TEAD-YAP inh: inactive; GPR151 activ: inactive; FBW7 activator: inactive

Results for O=C(CN1CCCCCC1)Nc1c2c(nc3c1CCC3)CCCC2 ?
MITF inh: 58; TEAD-YAP inh: inactive; GPR151 activ: inactive; FBW7 activator: inactive; MITF confirm: inactive; AlphaScreen intf2: inactive

Results for COc1ccccc1OCC(=O)Nc1nccs1 ?
MITF inh: inactive; TEAD-YAP inh: inactive; GPR151 activ: inactive; FBW7 activator: inactive

What do the screens show for `COc1cc(CN2CCN(Cc3cccc(Br)c3)CC2)cc2c1OCO2`?
MITF inh: 65; TEAD-YAP inh: inactive; GPR151 activ: inactive; FBW7 activator: inactive; MITF confirm: inactive; AlphaScreen intf2: inactive

Results for CC(=O)Nc1cccc(Oc2nnc(-c3ccc(C)cc3)c3ccccc23)c1 ?
MITF inh: inactive; TEAD-YAP inh: inactive; GPR151 activ: inactive; FBW7 activator: inactive

Results for CCOc1ccc(NC(=O)COC(=O)C2CC(=O)N(c3ccc(C)cc3)C2)cc1 (centres undefined) ?
MITF inh: inactive; TEAD-YAP inh: inactive; GPR151 activ: inactive; FBW7 activator: inactive

What do the screens show for `Cc1ccc(S(=O)(=O)C2(C(=O)NCCc3ccccc3)CC2)cc1`?
MITF inh: inactive; TEAD-YAP inh: inactive; GPR151 activ: inactive; FBW7 activator: inactive

How did CCc1ccc(NC(=S)N(CCCN2CCN(CC)CC2)Cc2ccco2)cc1 do in these assays?
MITF inh: inactive; TEAD-YAP inh: inactive; GPR151 activ: inactive; FBW7 activator: inactive

How did Cc1cnc(CNc2cc(-c3cccnc3)nc(-c3cccnc3)n2)nc1 do in these assays?
MITF inh: 78; TEAD-YAP inh: inactive; GPR151 activ: inactive; FBW7 activator: inactive; MITF confirm: inactive; AlphaScreen intf2: inactive

How did O=[N+]([O-])c1ccccc1/C=C/CN1CCN(Cc2ccc3c(c2)OCO3)CC1 do in these assays?
MITF inh: 59.0; TEAD-YAP inh: inactive; GPR151 activ: inactive; FBW7 activator: inactive; MITF confirm: inactive; AlphaScreen intf2: inactive

What do the screens show for `COc1ccc(NC(=O)c2cc3c(CO)cnc(C)c3oc2=Nc2ccc(OC)c(OC)c2)cc1`?
MITF inh: inactive; TEAD-YAP inh: inactive; GPR151 activ: inactive; FBW7 activator: inactive

Results for COc1cc(Nc2nc(NCCCN3CCCC3=O)c3ncn(C4CCCCC4)c3n2)cc(OC)c1OC ?
MITF inh: inactive; TEAD-YAP inh: inactive; GPR151 activ: inactive; FBW7 activator: inactive

How did COc1ccc(CN2CCN(C(=O)c3ccco3)CC2)cc1 do in these assays?
MITF inh: inactive; TEAD-YAP inh: inactive; GPR151 activ: inactive; FBW7 activator: inactive

Results for CC1Cc2cc(S(=O)(=O)CCC(=O)Nc3cccc(F)c3)ccc2N1C(=O)C1CC1 (centres undefined) ?
MITF inh: inactive; TEAD-YAP inh: inactive; GPR151 activ: inactive; FBW7 activator: inactive

What do the screens show for `CC(C)CC(=O)N1CCN(Cc2ccccc2[N+](=O)[O-])CC1`?
MITF inh: 56; TEAD-YAP inh: inactive; GPR151 activ: inactive; FBW7 activator: inactive; MITF confirm: inactive; AlphaScreen intf2: inactive

Results for Cc1nc(NCC(C)C)c2c3c(sc2n1)CCCC3 ?
MITF inh: 52; TEAD-YAP inh: inactive; GPR151 activ: inactive; FBW7 activator: inactive; MITF confirm: inactive; AlphaScreen intf2: inactive

How did Cc1ccc(C)n1C(CC(=O)O)c1cccc(Cl)c1 (centres undefined) do in these assays?
MITF inh: 77; TEAD-YAP inh: inactive; GPR151 activ: inactive; FBW7 activator: inactive; MITF confirm: inactive; AlphaScreen intf2: inactive

Results for O=C(NCCN1Cc2ccccc2OC(c2ccccc2)C1)c1cc2ncccn2n1 (centres undefined) ?
MITF inh: inactive; TEAD-YAP inh: inactive; GPR151 activ: inactive; FBW7 activator: inactive

Results for O=C(NC1CC1)c1ccc(-c2nc(NCc3cccc(C(F)(F)F)c3)c3ncn(-c4ccsc4)c3n2)cc1 ?
MITF inh: inactive; TEAD-YAP inh: inactive; GPR151 activ: inactive; FBW7 activator: inactive

How did COc1ccccc1-n1c(SCC(=O)Nc2ccc(C)cc2)nc2c(sc(=S)n2CCc2ccccc2)c1=O do in these assays?
MITF inh: inactive; TEAD-YAP inh: inactive; GPR151 activ: inactive; FBW7 activator: inactive

Results for C=CCNC(=O)/C(=C/c1ccc(OC)cc1)NC(=O)c1ccc([N+](=O)[O-])cc1 ?
MITF inh: inactive; TEAD-YAP inh: inactive; GPR151 activ: inactive; FBW7 activator: inactive

Results for O=C(CNCCCN1CCOCC1)Nc1ccc(N2CCCCCC2)cc1 ?
MITF inh: 75; TEAD-YAP inh: inactive; GPR151 activ: inactive; FBW7 activator: inactive; MITF confirm: inactive; AlphaScreen intf2: inactive

What do the screens show for `CC(=O)Cn1nnc(-c2ccccc2)n1`?
MITF inh: inactive; TEAD-YAP inh: inactive; GPR151 activ: inactive; FBW7 activator: inactive

What do the screens show for `CCOC(=O)C1=C(C)NC2=C(C(=O)CCC2)C1c1ccc2c(c1)OCO2` (centres undefined)?
MITF inh: inactive; TEAD-YAP inh: inactive; GPR151 activ: inactive; FBW7 activator: inactive

What do the screens show for `Cc1ccc2c(c1)NC(=O)C(N1CCOCC1)(C(F)(F)F)O2` (centres undefined)?
MITF inh: 59.1; TEAD-YAP inh: inactive; GPR151 activ: inactive; FBW7 activator: inactive; MITF confirm: inactive; AlphaScreen intf2: inactive

What do the screens show for `COC(=O)CSc1nnc(Nc2ccccc2F)s1`?
MITF inh: inactive; TEAD-YAP inh: inactive; GPR151 activ: inactive; FBW7 activator: inactive

What do the screens show for `COc1cccc(CN2CCN(Cc3ccccc3[N+](=O)[O-])CC2)c1OC`?
MITF inh: 61; TEAD-YAP inh: inactive; GPR151 activ: inactive; FBW7 activator: inactive; MITF confirm: inactive; AlphaScreen intf2: inactive
